High-throughput results as filed in PubChem.
CF NFkB inh: blocks PAF-induced NF-kB reporter in cystic fibrosis cells | 360,000 compounds, 0.86% hits | KKLEB NF-kB-GFP reporter, GFP fluorescence overnight | AID 588850 | inhibition, % at 5 µM;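 active = at least 50% inhibition at 5 µM, scaled per plate between neutral and stimulator controls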;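 also: PAF is a Pseudomonas aeruginosa culture filtrate used as stimulus; plate controls were PAF-stimulated DMSO wells for no effect and unstimulated DMSO wells for full effect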
HIF-2a inh: HIF-2a inhibition; 786-0 RCC cells HIF-2a reporter, luciferase luminescence, overnight; inhibition, % at 18.8 µM; 360,000 compounds, 0.72% hits; AID 624352;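 active = inhibition of the luminescence signal of 40% or more relative to plate controls, in a single-dose primary screen at 18.75 µM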
Peg3 promoter: Peg3 promoter activity inhibition; inhibition, % at 20 µM; HeLa PEG-Prom luciferase reporter, luminescence, overnight; 360,000 compounds, 1.7% hits; AID 588405;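 active = inhibition of at least 50% at 20 µM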
C8 TRAIL sens: caspase-8 TRAIL sensitization; inhibition (viability loss, TRAIL sensitization), % at 10 µM; NB7+C8 cells + TRAIL, ATPlite viability luminescence; 360,000 compounds, 1% hits;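 active = compounds causing at least 50% loss of cell viability in the single-dose screen, relative to plate controls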
KKLEB tox: counter-screen for CF NF-kB inhibitors: cytotoxicity. KKLEB CF airway cells viability, ATPlite luminescence, overnight; stronger effect = lower value; cells stimulated with P. aeruginosa culture filtrate. 360,000 compounds, 0.36% hits. AID 602141. activity change (cytotoxicity), % at 5 µM;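 active = corrected activity change at or below -50% at 5 µM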
PPC-1+TRAIL kill: kills PPC-1 cancer cells in the presence of TRAIL; PPC-1 cells + TRAIL, ATPLite viability luminescence; cell killing (% activity), % at 4 µM or 5 µM; 220,000 compounds, 0.41% hits; AID 1443;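 active = cell killing above 50% in the first pass at 4 µM, then a duplicate retest at 5 µM averaging 50% or more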;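 also: plate controls were cells with TRAIL plus DMSO for no effect and medium-only wells lacking cells for full effect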
CF NFkB inh conf: CF NF-kB inhibition confirmation, single concentration | shares compounds with CF NFkB inh | KKLEB CF airway cells, PAF-induced NF-kB-GFP fluorescence, overnight | inhibition, % at 5 µM | 1,300 compounds, 64% hits; in the data active = inhibition above about 40%;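 also: stimulus PAF is a Pseudomonas aeruginosa filtrate and not platelet activating factor; plate controls were DMSO wells with stimulus for no effect and unstimulated DMSO wells for full effect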
Mdm2 MdmX conf: Mdm2/MdmX (human) interaction inhibition, confirmed; shares compounds with HIF-2a inh; SaOS-2 split-luciferase Mdm2/MdmX complementation, luminescence; inhibition, % at 8 µM; 740 compounds, 99% hits;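 active = mean inhibition of the luminescence signal across two replicates at or above 26 percent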
Target sequence (O15151 whole entry, looked up): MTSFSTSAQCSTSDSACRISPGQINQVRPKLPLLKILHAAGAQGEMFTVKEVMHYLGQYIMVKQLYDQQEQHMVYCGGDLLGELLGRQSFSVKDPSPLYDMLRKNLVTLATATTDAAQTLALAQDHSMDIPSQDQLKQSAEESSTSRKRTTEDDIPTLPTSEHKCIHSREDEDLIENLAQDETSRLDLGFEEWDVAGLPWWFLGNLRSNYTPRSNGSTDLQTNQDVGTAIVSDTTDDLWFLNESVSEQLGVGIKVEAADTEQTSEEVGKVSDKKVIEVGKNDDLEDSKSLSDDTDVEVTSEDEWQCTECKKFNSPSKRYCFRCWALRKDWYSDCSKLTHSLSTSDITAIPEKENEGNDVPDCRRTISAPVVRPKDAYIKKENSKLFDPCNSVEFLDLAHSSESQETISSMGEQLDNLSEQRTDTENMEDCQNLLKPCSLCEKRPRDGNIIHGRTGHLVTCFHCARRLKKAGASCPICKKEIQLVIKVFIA
Target sequence (Q00987 whole entry, looked up): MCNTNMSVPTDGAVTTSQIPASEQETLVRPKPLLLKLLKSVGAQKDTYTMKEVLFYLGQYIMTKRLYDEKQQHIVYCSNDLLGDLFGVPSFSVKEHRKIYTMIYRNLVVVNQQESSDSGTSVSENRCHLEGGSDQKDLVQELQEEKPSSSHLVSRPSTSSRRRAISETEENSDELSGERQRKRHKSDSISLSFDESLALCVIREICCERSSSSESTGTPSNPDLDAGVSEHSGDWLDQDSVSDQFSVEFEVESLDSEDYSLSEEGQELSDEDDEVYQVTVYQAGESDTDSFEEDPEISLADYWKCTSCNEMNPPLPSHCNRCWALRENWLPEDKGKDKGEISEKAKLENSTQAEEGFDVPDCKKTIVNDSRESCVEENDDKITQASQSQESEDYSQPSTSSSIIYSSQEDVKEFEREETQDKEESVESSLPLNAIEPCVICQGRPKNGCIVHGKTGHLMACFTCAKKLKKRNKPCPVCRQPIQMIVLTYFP
HIF-2a inh conf: confirmation of HIF-2a inhibitors; 1,800 compounds, 56% hits; shares compounds with HIF-2a inh; 786-0 RCC cells, HIF-2a luciferase reporter luminescence, overnight; inhibition, % at 18.8 µM;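 active = mean inhibition across four replicates of at least 40 percent at the single tested concentration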
HIF-1a cs: counter-screen for HIF-2a inhibitors: HIF-1a inhibition in MiaPaCa-2 cells. 1,800 compounds, 72% hits. inhibition, % at 18.8 µM. MiaPaCa-2 HIF-1a luciferase reporter, desferoxamine, overnight. shares compounds with HIF-2a inh;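 active = mean inhibition of the reporter signal across four replicates at the single tested dose of 50% or more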
* marks the source's active call; other numbers are inactive results; · = no result shown. Rows were chosen to be rich in hits. Some 3.1% of all compounds tested hit in one or more screens of this group.

SMILES | CF NFkB inh | HIF-2a inh | Peg3 promoter | C8 TRAIL sens | KKLEB tox | PPC-1+TRAIL kill | CF NFkB inh conf | HIF-2a inh conf | HIF-1a cs | others
CCOC(=O)C(=Cc1ccc(-n2cncn2)cc1)C(=O)OCC | 75* | 94* | 104* | 3 | -8 | 2 | 22 | 90* | 106*
O=C(NCCC1=CCCCC1)c1coc(=O)c(Br)c1 | 85* | 65* | 81* | 53* | 11 | 10 | 93* | -10 | 64*
O=C(Nc1ccc2nc3n(c(=O)c2c1)CCCCC3)c1cc([N+](=O)[O-])ccc1F | 71* | 46* | 108* | 42 | -46 | · | 12 | 20 | 105*
CCOC(=O)N1C(=O)[C@@](c2ccc(Cl)cc2)(C(C)C)N1C(=O)OCC | 70* | 68* | 100* | 35 | -16 | · | 35 | 58* | 85*
COc1ccc(OC)c2sc(N(CCCN(C)C)C(=O)CCS(=O)(=O)c3ccccc3)nc12 | 86* | 45* | 109* | 32 | -30 | · | · | 37 | 60*
CC(C)Cc1cc(C(=O)Nc2ccc(Br)cc2)no1 | -15 | -362 | -327 | 6 | 5 | 14 | · | · | ·
O=C1/C(=C/c2cccc(F)c2)Oc2cc(O)ccc21 | -6 | -115 | -117 | 10 | 7 | · | · | · | ·
CC(=O)c1ccc(-c2cnc3c(NC=O)cc(-c4ccc(C(=O)NC5CC5)cc4)cn23)cc1 | 56* | 39* | 63* | 31 | -30 | · | 61* | 37 | 94*
CC(=O)Nc1ccc(Nc2nc(-c3sc(NC(C)=O)nc3C)cs2)cc1 | 67* | 68* | 34 | 13 | -14 | · | 87* | 66* | 91*
CCOC(=O)c1nc(S(C)(=O)=O)ncc1Cl | 69* | 46* | 105* | 11 | -4 | -4 | -14 | -3 | 6
COc1ccccc1OCCC(=O)Nc1cccc(S(=O)(=O)N2CCOCC2)c1 | -6 | 5 | 19 | 4 | 3 | · | · | · | ·
CCOP(=O)(OCC)/C(=N/OC(=O)c1ccc(Cl)cc1Cl)C(N)=O | -8 | 9 | 3 | 7 | 13 | 4 | · | · | ·
Cc1c(/C(O)=C2/C(=O)C(=O)N(CCN3CCOCC3)C2c2ccccn2)cnn1-c1ccccc1 (configuration not stated) | -1 | 73* | 33 | -16 | -3 | -2 | · | 40* | 59*
Cc1nonc1C(=O)N/N=C/c1ccc(O)c(O)c1 | 3 | -41 | 4 | 15 | -4 | 7 | · | · | ·
COCc1cc(CN2CCCC2)c(O)c2ncccc12 | -17 | 20 | 20 | -3 | 4 | -2 | · | · | ·
CCOC(=O)c1ccc(N(C(=O)CNC(=O)c2ccco2)C(C(=O)NCC2CCCO2)c2ccc(OC)c(OC)c2)cc1 (configuration not stated) | -4 | 5 | 3 | -10 | -7 | · | · | · | ·
O=C1c2ccccc2C(=O)c2c1ccc(C(=O)N1CCCCC1)c2NCCO | 10 | -1 | 24 | -6 | -11 | 3 | · | · | ·
O=S1(=O)CCC(NC(=S)SCCOc2ccccc2)C1 (configuration not stated) | 58* | 50* | -7 | 13 | 3 | -1 | 86* | 48* | 67*
CC1=C(C(=O)N2CCCCCC2)CC(CC(=O)NC2CCCC2)C(=O)N1Cc1ccc(C(C)(C)C)cc1 (configuration not stated) | · | -20 | · | -11 | · | · | · | · | ·
O=[N+]([O-])c1c(Nc2cccc(O)c2)cc(Cl)c2nonc12 | 91* | 90* | 103* | 59* | -92* | · | · | 95* | 105* | Mdm2 MdmX conf=104*
CCCCN(c1ccccc1)c1ncnc(N)c1[N+](=O)[O-] | 76* | 15 | 12 | 11 | -15 | -2 | 93* | · | · | Mdm2 MdmX conf=86*
CCOc1ccc(OCc2ccc(C(=O)N/N=C(\C)c3ccccn3)cc2)cc1 | 13 | -95 | 18 | 35 | -2 | 21 | · | · | ·
O=C(Cn1ncc(Cl)c(Cl)c1=O)Nc1ccc2c(c1)OCO2 | 64* | 95* | 96* | 94* | -36 | · | 4 | -2 | 104* | Mdm2 MdmX conf=103*
CN(c1ncnc(N)c1[N+](=O)[O-])C1CCCCC1 | 84* | 19 | 31 | 13 | -1 | · | 93* | · | · | Mdm2 MdmX conf=87*
Cn1c(Sc2ccc(Cl)cc2)c(C=O)c2ccccc21 | 76* | 26 | 54* | -17 | -29 | -11 | 81* | · | · | Mdm2 MdmX conf=92*
SMILES | CF NFkB inh | HIF-2a inh | Peg3 promoter | C8 TRAIL sens | KKLEB tox | PPC-1+TRAIL kill | CF NFkB inh conf | HIF-2a inh conf | HIF-1a cs | others
O=S1(=O)N[C@@H](c2ccccc2)COc2cc(Br)ccc21 | -16 | 9 | -3 | -16 | -6 | · | · | · | ·
C=C1C(=O)[C@]23C[C@H]1CC[C@H]2[C@]1(C)[C@@H](OC(C)=O)CC[C@@](C)(C(=O)O)[C@H]1C[C@@H]3O | 92* | 30 | 93* | 0 | -19 | · | 93* | · | ·
Cc1ccc(C)c(C(O)c2ncc(-c3ccc(F)cc3)[nH]2)c1 (configuration not stated) | 6 | -1 | 0 | 11 | -1 | · | · | · | ·
O=[N+]([O-])c1cc(S(=O)(=O)C(F)(F)F)ccc1Sc1nc2ccccc2s1 | 10 | 56* | 110* | -2 | -38 | 12 | · | 34 | 101*
O=C(CCN1C(=O)/C(=C/c2ccccc2Cl)SC1=S)Nc1cccnc1 | -34 | -19 | -29 | 13 | 1 | · | · | · | ·
CCOC(=O)COc1ccc2ccccc2c1/C=C/[N+](=O)[O-] | 62* | 90* | 107* | -9 | -23 | 1 | 107* | 86* | 104*
CCC(Sc1nc2n[nH]c(C)c2c(=N)n1-c1ccc(C)c(Cl)c1)C(=O)N1CCOCC1 (configuration not stated) | 9 | 41* | 36 | -3 | -16 | 23 | · | 10 | 70*
N#Cc1c(Oc2ccc3ccccc3c2)sc(C(=O)c2ccccc2)c1N | 51* | 42* | 48 | 20 | -15 | 4 | -102 | 17 | -82
Cc1cccc(NC(=O)CN2CCN(C(=O)c3cnn(Cc4ccccc4)c3)CC2)c1C | 11 | 24 | -1 | -27 | 3 | · | · | · | ·
